Assay outcomes (PubChem BioAssay)
Marburg entry inh: Marburg virus entry inhibition; AID 540276; hit rate 1.8% among 300,000; Potency, µM (doses to about 37.8 µM), actives largely listed as inhibitors; Marburg virus pseudotyped entry inhibition, cell reporter; calls by dose curve; tested in HEK293 cells
LASV entry inh: inhibitors of Lassa virus binding or cell entry. AID 540256. Lassa virus pseudotype entry inhibition, cell reporter. Potency, µM (titrated, usually from 37.9 µM), hits mostly inhibitors. hit rate 1.2% among 300,000; calls by dose curve; tested in HEK293 cells; also: nearly all actives have a fitted effect of over 50% in size
Pf growth 48h: inhibits P. falciparum growth in the first generation, 48 h; hit rate 5.9% among 310,000; P. falciparum luciferase growth in erythrocytes, 48 h; Potency, µM (doses to about 28.7 µM), actives largely listed as inhibitors; AID 504832
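Growth was read as firefly luciferase luminescence after a 48 h, 37 C, 5% CO2 exposure of compounds to reporter-bearing P. falciparum cultures (0.1% parasitemia, 2% hematocrit final) in Albumax-supplemented RPMI 1640.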
Pf growth 96h: P. falciparum growth inhibition at 96 hours; Potency, µM (top dose mostly 28.7 µM), most hits filed as inhibitors; P. falciparum luciferase reporter growth, 96 h; hit rate 6.9% among 320,000; AID 504834
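Erythrocytes infected with luciferase-expressing P. falciparum were dispensed at 2% hematocrit and 0.05% parasitemia (final), then incubated with compounds 96 hours at 37 C in 5% CO2. Luminescence after detection reagent addition reported growth.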
Shiga inhibitor: blocks Shiga toxin action in Vero cells; Vero cells, Shiga toxin protein synthesis inhibition reporter; inhibition, % at 38.7 µM; hit rate 9.2% among 290,000; AID 2315; in the data active = inhibition mostly above about 28%, no sharp cut-off; inactive = mostly below about 43%
CHX counter: counter-screen for Shiga toxin inhibitors: cycloheximide protein synthesis inhibition | cell reporter, cycloheximide protein synthesis inhibition counterscreen | max response, % | hit rate 12% among 300,000; in the data active = max response mostly above about 13%, no sharp cut-off; inactive = mostly below about 14%; also: read at 38.3 µM for the half of the compounds with a filed dose
Large screens that a line does not name were inactive; ! = not confirmed by another sample. Shown are actives, neighbours in structure and some others; about 19% of the full set was active somewhere. Unless noted, calls follow the shape of the dose curve; as a rule, active = well fitted inhibition curve with a large enough effect; inconclusive = small, poorly fitted or top-dose-only effect, or another doubt; inactive = no such curve, though single readings can be large or run the other way.

O=C(NCc1ccc2c(c1)OCO2)C1CCCCC1	Pf growth 96h inconclusive, Shiga inhibitor 42, CHX counter 13
CN(C)Cc1c(O)ccc2c1O/C(=C\C=C\c1ccccc1)C2=O	Pf growth 48h 1.7µM, CHX counter 13 (no result: Marburg entry inh, LASV entry inh)
CS(=O)(=O)N1CCC(C(=O)Nc2ccc3c(c2)OCO3)CC1	none (no result: Pf growth 48h)
O=C(CSc1cn(CC(=O)N2CCCC2)c2ccccc12)NCC1CCCO1 (stereo not given)	none (no result: LASV entry inh)
Cc1ccc(C)n1C1CCS(=O)(=O)C1 (stereo not given)	Pf growth 48h inconclusive
CC(C)Oc1ccc(CNC(=O)c2ccc(CS(=O)c3cccc(Cl)c3)o2)cc1 (stereo not given)	none (no result: Marburg entry inh, Pf growth 48h, Pf growth 96h, Shiga inhibitor, CHX counter)
CCC(=O)NNC(=S)NC(=O)c1ccc(C)cc1	Marburg entry inh inconclusive, LASV entry inh inconclusive, Shiga inhibitor 51, CHX counter 31
Cc1cccc(/C=C\c2nc3ccccc3c(=O)[nH]2)c1	Marburg entry inh inconclusive, LASV entry inh inconclusive, Shiga inhibitor 93, CHX counter 70
NC(N)=N/N=C/c1ccccc1Cl	Pf growth 48h 12µM, Pf growth 96h 10µM (no result: Marburg entry inh, LASV entry inh)
COc1cccc(/C=N/Nc2nn3cnnc3c3ccccc23)c1	Marburg entry inh inconclusive (no result: Pf growth 48h)
CC[n+]1c(/C=C/C=C/N(C(C)=O)c2ccccc2)sc2cc(OC)ccc21	Marburg entry inh inconclusive, LASV entry inh inconclusive, Pf growth 48h 9.3µM
CC(NC(=O)Nc1ccc2c(c1)OCO2)C1CCCO1 (stereo not given)	LASV entry inh inconclusive, Shiga inhibitor 72, CHX counter 44
CCSc1nnc(NC(=O)c2ccc3c(c2)OCO3)s1	LASV entry inh inconclusive, Shiga inhibitor 67, CHX counter 45 (no result: Pf growth 96h)
CC1=CC(C)C(C(=O)O)C(C(=O)N2CCN(C)CC2)C1 (stereo not given)	none
CCC/C(=N/Nc1ccc(Cl)cc1)c1cnnc(-c2ccccc2)n1	Marburg entry inh inconclusive (no result: Pf growth 48h, Pf growth 96h, Shiga inhibitor, CHX counter)
CCOC(=O)C1CCCN(Cc2nc(N)nc(Nc3ccc(Cl)cc3)n2)C1 (stereo not given)	Marburg entry inh 7.08µM, Pf growth 48h inconclusive (no result: Pf growth 96h)
COC(=O)[C@H]1[C@H]2C[C@@H]3c4[nH]c5cc(OC)ccc5c4CCN3C[C@H]2C[C@@H](OC(=O)/C=C/c2cc(OC)c(OC)c(OC)c2)[C@@H]1OC	Pf growth 48h 0.74µM, Pf growth 96h 0.93µM (no result: Marburg entry inh, LASV entry inh, Shiga inhibitor, CHX counter)
COc1cc(-c2nc3ccc(C)cn3c2Nc2ccc3c(c2)OCCO3)ccc1O	Pf growth 48h 11.7µM, Pf growth 96h 13.1µM
COc1ccc(N2CC(C)Cn3c2nc2c3c(=O)n(Cc3ccccc3)c(=O)n2C)c(OC)c1 (stereo not given)	Marburg entry inh inconclusive, LASV entry inh inconclusive, Pf growth 48h inconclusive, Pf growth 96h 8.28µM
COc1ccc(/C(C)=N/Nc2nncc3ccccc23)cc1	Marburg entry inh inconclusive, LASV entry inh inconclusive, Shiga inhibitor 63, CHX counter 27
CC(C)S(=O)(=O)C1=NSC2=NC(=O)/C(=C\c3ccc(OC(=O)c4ccco4)cc3)C(=N)N21	Pf growth 48h inconclusive (no result: Marburg entry inh, LASV entry inh)
CC(=C/c1ccc(C(C)C)cc1)/C=N/NC(=O)Cn1nnnc1N	none
Cn1nc(-c2ccc(C(=O)Nc3cccnc3)cc2)c2ccccc2c1=O	Pf growth 48h 6.6µM, Pf growth 96h inconclusive
C[C@@H]1C[C@H](Nc2ccccc2)c2ccccc2N1C(=O)c1cccnc1	Marburg entry inh 10µM, LASV entry inh inconclusive
COc1cccc(C(=O)N2CCN(C(=O)C3CCCO3)CC2)c1 (stereo not given)	none (no result: Shiga inhibitor, CHX counter)
O=C(Nc1c(F)cccc1F)C(c1ccccc1)c1ccccc1	none (no result: Pf growth 48h, Pf growth 96h, Shiga inhibitor, CHX counter)
CCOC(=O)C(C)Sc1nc(-c2ccco2)cc(C(F)(F)F)c1C#N (stereo not given)	Pf growth 48h inconclusive, Pf growth 96h inconclusive
O=C1Cc2cc(S(=O)(=O)Nc3ccc(F)cc3Cl)ccc2N1	Pf growth 96h inconclusive (no result: Marburg entry inh, LASV entry inh, Shiga inhibitor, CHX counter)
CCOc1ccccc1NC(=O)C1CCCN(c2c(CC)c(C)nc3ncnn23)C1 (stereo not given)	Marburg entry inh inconclusive, LASV entry inh inconclusive, Pf growth 48h 10µM
Cn1cccc1CC(=O)N/N=C/C(Cl)=C/c1ccccc1	Marburg entry inh inconclusive, Pf growth 96h inconclusive
COc1cc2c(cc1NC(=S)Nc1cccc(C)c1)oc1ccccc12	none (no result: Pf growth 96h)
Cc1ccc2nc(-c3ccccc3)cc(C(=O)N3CCN(S(=O)(=O)c4c(C)noc4C)CC3)c2c1	Marburg entry inh inconclusive, Pf growth 48h 12µM, Pf growth 96h 10µM (no result: Shiga inhibitor, CHX counter)
Cn1nc(-c2ccc(C(=O)Nc3ccc(F)cc3)cc2)c2ccccc2c1=O	Marburg entry inh inconclusive, LASV entry inh inconclusive, Pf growth 48h inconclusive
Fc1cccc(CSc2ccc3nnc(-c4ccccn4)n3n2)c1	LASV entry inh inconclusive, Pf growth 48h inconclusive, Pf growth 96h 1.9µM
O=C(Nc1ncc([N+](=O)[O-])s1)c1ccco1	Shiga inhibitor 68, CHX counter 37 (no result: Marburg entry inh, LASV entry inh)
Nc1c(NCCCN2CCOCC2)c2ccccc2oc1=O	Marburg entry inh inconclusive
CC(C)Cn1c(O)c(N=NC(=O)c2cccc(S(=O)(=O)N3CCCCC3)c2)c2ccccc21	Marburg entry inh inconclusive, LASV entry inh inconclusive, Pf growth 48h inconclusive, Pf growth 96h inconclusive
O=C1Nc2c(c(=O)[nH]c(=O)n2-c2ccc(F)cc2)C1(NS(=O)(=O)c1ccc(Cl)cc1)C(F)(F)F (stereo not given)	none (no result: Pf growth 48h, Pf growth 96h, Shiga inhibitor, CHX counter)
O=c1[nH]c(=S)[nH]c(O)c1C(c1ccccn1)c1c(O)[nH]c(=S)[nH]c1=O	Pf growth 96h inconclusive
Cc1ccc2c(c1)OC(c1ccc3c(c1)OCCO3)CC2=O (stereo not given)	Shiga inhibitor 67, CHX counter 29 (no result: Marburg entry inh, LASV entry inh)
COc1ccc(CN2CCN(C(=O)c3ccc(S(=O)(=O)N4CCCCCC4)cc3)CC2)cc1	LASV entry inh inconclusive, Pf growth 48h 10.4µM, Pf growth 96h inconclusive (no result: Shiga inhibitor, CHX counter)
CCNc1nc(OC)nc(N2CCC(Cc3ccccc3)CC2)n1	Marburg entry inh inconclusive, Pf growth 96h 13µM
COc1nc(NCc2ccco2)nc(N2CCC(C)CC2)n1	Pf growth 48h inconclusive
Nc1nonc1C(=O)N/N=C/c1ccc(Br)o1	Shiga inhibitor 72, CHX counter 39
Cc1ccc(C)c(Nc2cc(C)nc(-c3ccccc3O)n2)c1	Pf growth 48h inconclusive (no result: Marburg entry inh, LASV entry inh)
CC(C)CNC(=O)c1cc(-c2ccco2)on1	Marburg entry inh inconclusive, LASV entry inh inconclusive, Shiga inhibitor active, CHX counter 35.3
CCc1c(C)nc2ncnn2c1N1CCCC(C(=O)NCCc2ccc(OC)cc2)C1 (stereo not given)	Pf growth 48h inconclusive
O=C(O)CCSC(=S)N1CCOCC1	none (no result: Marburg entry inh, LASV entry inh)
CCn1cc(C2=NC(C(C)C)CO2)c2ccccc21 (stereo not given)	none (no result: Marburg entry inh, LASV entry inh)
CCOC(=O)Nc1ccc2c(c1)N(C(=O)CCN1CCOCC1)c1ccccc1S2=O (stereo not given)	Marburg entry inh inconclusive (no result: Pf growth 96h)
Cc1cccc(Cn2ncc(Cl)c(Cl)c2=O)c1	Marburg entry inh inconclusive, LASV entry inh inconclusive, CHX counter 24
O=C(CSc1ccc2nnc(-c3ccccn3)n2n1)Nc1ccc2c(c1)OCO2	Pf growth 48h 3.7µM, Pf growth 96h 1.9µM (no result: LASV entry inh)
